Values without a mark were called inactive. Activity calls are given as the source filed them.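 Rule for the calls: active = IC50 of 10 µM or lower; inactive = IC50 above 10 µM.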
experiment: binders of r(CAG) RNA repeats, SAR follow-up, biochemical, fluorescence, dose response, MedChem round 1 (AID 743497); settings: r(CAG) RNA 1x1 AA loop, TO-PRO-1 displacement fluorescence

Row | SMILES | IC50
1 | O=C(/C=C/c1cn(-c2ccccc2)nc1-c1ccc2ccccc2c1)Nc1ccc(C(=O)O)cc1 | 2.18 µM (active)
2 | COc1ccc(-c2nn(-c3ccccc3)cc2/C=C/C(=O)Nc2ccc(C(=O)O)cc2)cc1 | 1.94 µM (active)
3 | CCN1CCN(C(=O)/C=C/c2cn(-c3ccccc3)nc2-c2ccccc2)CC1 | > 29.9 µM
4 | COc1ccc(NC(=O)/C=C/c2cn(-c3ccccc3)nc2-c2ccc(OC)cc2)cc1 | > 29.9 µM
5 | Cc1ccc(-c2nn(-c3ccccc3)cc2/C=C/C(=O)Nc2ccc(S(N)(=O)=O)cc2)cc1 | 29.1 µM
6 | NS(=O)(=O)c1ccc(NC(=O)/C=C/c2cn(-c3ccccc3)nc2-c2cccc(Cl)c2)cc1 | > 29.9 µM
7 | Cc1ccc(-c2nn(-c3ccccc3)cc2/C=C/C(=O)Nc2cccc(S(N)(=O)=O)c2)cc1 | > 29.9 µM
8 | CN1C(=O)/C(=C/c2cn(-c3ccccc3)nc2-c2ccccc2)c2ccccc21 | > 29.9 µM
9 | O=C(/C=C/c1cn(-c2ccccc2)nc1-c1ccccc1)NCc1ccccc1 | > 29.9 µM
10 | N#C/C(=C/c1cn(Cc2ccccc2)nc1-c1cccnc1)C(=O)Nc1ccc(C(=O)O)cc1 | 16 µM
11 | COC(=O)c1ccc(NC(=O)/C=C/c2cn(CCC#N)nc2-c2ccc(F)cc2)cc1 | > 29.9 µM
12 | CC(=O)NS(=O)(=O)c1ccc(NC(=O)/C=C/c2cn(-c3ccccc3)nc2-c2ccccc2)cc1 | 1.62 µM (active)
